Experimental data: PubChem BioAssay (EPA / NIEHS)
Active and inactive are the calls of the source. How the source made its calls: active means hit-call score of the fitted dose curve at least 0.9, where 1 is the maximum; inactive means score below 0.9.

How the values were obtained:
Conditions in all cases: mRNA level, 48 h; actives raise or lower the signal
[1] = read-out: Cytochrome P450 (CYP2B6), CYP2B6 (gene 1555); test: LTEA_HepaRG_CYP2B6: Life Technologies and Expression Analysis (LTEA) Assay for Cytochrome P450 (CYP2B6) using HepaRG (AID 2283481)
Method in brief: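 Differentiated HepaRG cells, serum-free induction medium, exposed 48 h in duplicate to 8-point half-log concentrations from 100 uM in 0.5% DMSO. CYP2B6 mRNA by qRT-PCR, normalized to ACTB, GAPDH, POLR2A; bidirectional fit versus DMSO.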

[2] = read-out: Cytochrome P450 2C19 (Homo sapiens) (UniProt P33261); test: LTEA_HepaRG_CYP2C19: Life Technologies and Expression Analysis (LTEA) Assay for CYP2C19 using HepaRG (AID 2283482)
Method in brief: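 Differentiated human HepaRG cells were exposed for 48 h in serum-free induction medium to 8 concentrations (top 100 uM, half-log steps, 0.5% DMSO). CYP2C19 mRNA was measured by qRT-PCR, normalized to ACTB/GAPDH/POLR2A, and fitted bidirectionally against DMSO.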

CYP2C8 (gene 1558) = test: LTEA_HepaRG_CYP2C8: Life Technologies and Expression Analysis (LTEA) Assay for CYP2C8 using HepaRG (AID 2283483)
Method in brief: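 This is a transcriptional endpoint in HepaRG cultures: 48 h exposure, highest concentration 100 uM. CYP2C8 mRNA is quantified by TaqMan qRT-PCR.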

CYP2C9 (gene 1559) = test: LTEA_HepaRG_CYP2C9: Life Technologies and Expression Analysis (LTEA) Assay for CYP2C9 using HepaRG (AID 2283484)
Method in brief: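 Eight-point concentration-response (highest 100 uM, half-log dilutions) in HepaRG cells for 48 h; CYP2C9 expression by qRT-PCR normalized to ACTB, GAPDH, POLR2A. Bidirectional fit, DMSO baseline.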

CYP2E1 (gene 1571) = test: LTEA_HepaRG_CYP2E1: Life Technologies and Expression Analysis (LTEA) Assay for CYP2E1 using HepaRG (AID 2283485)
Method in brief: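 CYP2E1 transcript measured by Fluidigm qRT-PCR against three housekeeping genes in human HepaRG cells treated 48 h (top 100 uM, half-log steps, 0.5% DMSO vehicle). Gain or loss fitted relative to DMSO baseline.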

CYP4A11 (gene 1579) = test: LTEA_HepaRG_CYP4A11: Life Technologies and Expression Analysis (LTEA) Assay for CYP4A11 using HepaRG (AID 2283486)
Method in brief: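 Differentiated HepaRG cells, serum-free induction medium, exposed 48 h in duplicate to 8-point half-log series from 100 uM in 0.5% DMSO. CYP4A11 mRNA measured by qRT-PCR, normalized to ACTB, GAPDH, POLR2A; bidirectional fit versus DMSO.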

[3] = read-out: Cytochrome P450 3A4 (Homo sapiens) (UniProt P08684); test: LTEA_HepaRG_CYP3A4: Life Technologies and Expression Analysis (LTEA) Assay for CYP3A4 using HepaRG (AID 2283487)
Method in brief: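 HepaRG, 48 h exposure, 8-pt CRC from 100 uM (half-log), 0.5% DMSO, duplicates; serum-free induction medium. Readout: CYP3A4 mRNA, qRT-PCR, ACTB/GAPDH/POLR2A normalization. Bidirectional fit vs DMSO.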

[4] = read-out: DNA damage-inducible transcript 3 (DDIT3), DDIT3 (gene 1649); test: LTEA_HepaRG_DDIT3: Life Technologies and Expression Analysis (LTEA) Assay for DNA damage-inducible transcript 3 (DDIT3) using HepaRG (AID 2283488)
Method in brief: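 DDIT3 transcript was quantified by qRT-PCR with ACTB/GAPDH/POLR2A normalization after 48 h chemical treatment of differentiated HepaRG cells in 0.5% DMSO. Dosing was eight-point, half-log, top 100 uM, duplicate wells. Curves fitted bidirectionally versus DMSO.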

[5] = read-out: Pro-epidermal growth factor (Homo sapiens) (UniProt P01133); test: LTEA_HepaRG_EGF: Life Technologies and Expression Analysis (LTEA) Assay for Epidermal growth factor (EGF) using HepaRG (AID 2283489)
Method in brief: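 Differentiated human HepaRG cells, plated 48 h then switched to serum-free induction medium, were exposed for 48 h to test chemicals (8-point half-log series, top 100 uM, 0.5% DMSO). EGF mRNA was quantified by qRT-PCR, normalized to ACTB, GAPDH, POLR2A.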

[6] = read-out: Early growth response protein 1 (EGR1) transcription factor, EGR1 (gene 1958); test: LTEA_HepaRG_EGR1: Life Technologies and Expression Analysis (LTEA) Assay for Early growth response protein 1 (EGR1) transcription factor using HepaRG (AID 2283490)
Method in brief: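 EGR1 expression change in human HepaRG after 48 h chemical exposure, assessed by housekeeping-normalized qRT-PCR; concentration-response up to 100 uM, fitted in both directions against DMSO controls.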

Measured: AC50

Sequence of Cytochrome P450 2C19 (Homo sapiens) (P33261 whole entry, looked up): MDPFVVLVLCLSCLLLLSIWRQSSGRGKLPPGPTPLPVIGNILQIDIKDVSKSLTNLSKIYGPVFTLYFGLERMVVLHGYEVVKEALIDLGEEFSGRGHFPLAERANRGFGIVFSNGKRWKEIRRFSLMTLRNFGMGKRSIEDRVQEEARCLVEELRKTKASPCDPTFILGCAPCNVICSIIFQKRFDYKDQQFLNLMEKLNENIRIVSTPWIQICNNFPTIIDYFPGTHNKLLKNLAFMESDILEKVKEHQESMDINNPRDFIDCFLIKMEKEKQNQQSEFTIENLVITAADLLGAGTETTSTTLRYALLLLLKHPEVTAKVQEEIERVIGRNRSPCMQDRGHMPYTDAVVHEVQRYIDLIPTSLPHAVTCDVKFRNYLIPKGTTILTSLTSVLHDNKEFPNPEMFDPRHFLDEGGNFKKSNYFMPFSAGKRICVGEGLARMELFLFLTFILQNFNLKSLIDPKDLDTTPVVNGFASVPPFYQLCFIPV
Sequence of Cytochrome P450 3A4 (Homo sapiens) (P08684 whole entry, looked up): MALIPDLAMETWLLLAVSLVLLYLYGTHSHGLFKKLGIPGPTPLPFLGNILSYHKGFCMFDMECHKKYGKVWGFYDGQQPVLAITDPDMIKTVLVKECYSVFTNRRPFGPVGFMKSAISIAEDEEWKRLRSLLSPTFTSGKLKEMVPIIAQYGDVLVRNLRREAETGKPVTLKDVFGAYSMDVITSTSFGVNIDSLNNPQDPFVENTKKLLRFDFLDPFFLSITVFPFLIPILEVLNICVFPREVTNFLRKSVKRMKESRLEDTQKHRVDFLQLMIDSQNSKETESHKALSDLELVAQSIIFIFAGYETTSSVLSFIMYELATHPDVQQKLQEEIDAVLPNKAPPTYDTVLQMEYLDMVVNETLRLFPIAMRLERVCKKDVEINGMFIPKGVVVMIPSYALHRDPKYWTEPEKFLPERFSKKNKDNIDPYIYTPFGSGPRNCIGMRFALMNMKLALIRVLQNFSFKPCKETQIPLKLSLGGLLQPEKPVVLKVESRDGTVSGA

COc1cc(-c2nc(NC(=O)c3cc4cc(C)cc(C)c4n3CC(=O)O)sc2CCC2CCCCC2)c(OC)cc1Cl
active: [1] 5.76 µM | [2] 7.57 µM | CYP2C8 (gene 1558) 6.7 µM | CYP2C9 (gene 1559) 6.47 µM | CYP2E1 (gene 1571) 7.86 µM | CYP4A11 (gene 1579) 8.34 µM | [3] 7.45 µM | [4] 10.9 µM | [5] 29.1 µM | [6] 42.2 µM

Cc1ccc(Cl)cc1
inactive: all assays above

CCCCN(CCCC)CCCC
inactive: all assays above

CC(CO)OC(C)CO (stereo not given) (tested in a mixture with another compound)
not listed: CYP2C9 (gene 1559)
inactive: all other assays above

Cc1cccc(Nc2cc(Cl)nc(SCC(=O)O)n2)c1C
inactive: [4] | [5] | [6]
active: [1] 65.4 µM | [2] 50 µM | CYP2C8 (gene 1558) 50 µM | CYP2E1 (gene 1571) 22.3 µM | CYP4A11 (gene 1579) 4.63 µM

CCCCC(CC)COC(=O)CC(C(=O)OCC(CC)CCCC)S(=O)(=O)O (stereo not given)
inactive: CYP4A11 (gene 1579) | [5]
active: [1] 15.8 µM | [2] 89.9 µM | CYP2C8 (gene 1558) 15.8 µM | CYP2E1 (gene 1571) 76.5 µM | [4] 71.9 µM | [6] 85.5 µM

Cc1ccc(N(C)C)cc1
active: [1] 50 µM
not listed: CYP2C9 (gene 1559)
inactive: all other assays above

C[C@]12C=CC(=O)C=C1CC[C@@H]1[C@@H]2C(=O)C[C@@]2(C)[C@H]1CC[C@]2(O)C(=O)CO
inactive: [4] | [5] | [6]

Nc1ccccc1N
inactive: [4] | [5]
active: [1] 69 µM | [2] 71.8 µM | CYP2C8 (gene 1558) 78.3 µM | CYP2E1 (gene 1571) 73.1 µM | CYP4A11 (gene 1579) 66.5 µM | [6] 30 µM

CCCCCCCC=O
active: [4] 9.92 µM
not listed: CYP2C9 (gene 1559)
inactive: all other assays above

O=C(O)Cc1ccccc1Nc1c(Cl)cccc1Cl
active: [2] 5.86 µM | CYP2E1 (gene 1571) 11.8 µM
inactive: CYP2C8 (gene 1558) | CYP4A11 (gene 1579) | [4] | [5] | [6]

O=c1c(O)c(-c2ccc(O)c(O)c2)oc2cc(O)cc(O)c12
active: CYP4A11 (gene 1579) 50 µM
not listed: CYP2C9 (gene 1559)
inactive: all other assays above

CC(=O)OCCOCCOCCOC(C)=O
not listed: CYP2C9 (gene 1559)
inactive: all other assays above

CCCCCCCCCCO
not listed: CYP2C9 (gene 1559)
inactive: all other assays above

CN[C@H]1CC[C@@H](c2ccc(Cl)c(Cl)c2)c2ccc(S(N)(=O)=O)cc21
active: [1] 11.4 µM | CYP2E1 (gene 1571) 13 µM | CYP4A11 (gene 1579) 21.4 µM | [3] 89.2 µM | [4] 63 µM | [6] 83 µM
inactive: [2] | CYP2C8 (gene 1558) | [5]

COc1ccc(C)cc1N
active: [1] 25.6 µM
not listed: CYP2C9 (gene 1559)
inactive: all other assays above

C[Si]1(C)O[Si](C)(C)O[Si](C)(C)O[Si](C)(C)O1
not listed: CYP2C9 (gene 1559)
inactive: all other assays above

Nc1ccc2c(c1)C(=O)c1ccccc1C2=O
active: [1] 11.3 µM | CYP2C8 (gene 1558) 3.97 µM | CYP2E1 (gene 1571) 14.3 µM | CYP4A11 (gene 1579) 29 µM | [4] 20.9 µM | [5] 6.13 µM | [6] 10.4 µM
inactive: [2] | [3]

Cc1nc(-c2ccc3c(c2)CCN(CCC2CCC(NC(=O)/C=C/c4ccc(F)cc4)CC2)CC3)no1 (stereo not given)
not listed: CYP2C9 (gene 1559)
inactive: all other assays above

CN1CCN(Cc2cc(-c3ccc4[nH]c(=O)oc4c3)co2)[C@@H](c2ccc(F)cc2)C1
active: [1] 86.7 µM | CYP2E1 (gene 1571) 50 µM | CYP4A11 (gene 1579) 78.5 µM
not listed: CYP2C9 (gene 1559)
inactive: all other assays above

O=C(O)CCCCC(=O)O
not listed: CYP2C9 (gene 1559)
inactive: all other assays above

CC(=O)OC/C=C(\C)CCC=C(C)C
not listed: CYP2C9 (gene 1559)
inactive: all other assays above

CCOc1ccc2c(c1)C(C)=CC(C)(C)N2
active: [1] 0.551 µM | CYP2E1 (gene 1571) 30 µM | [3] 1.73 µM
not listed: [2] | CYP2C9 (gene 1559)
inactive: all other assays above

CC(C)(C)c1cc(O)c(C(C)(C)C)cc1O
active: [4] 50 µM | [6] 50 µM
inactive: [5]

NCC1(Cc2noc(=O)[nH]2)CCCCC1
not listed: CYP2C9 (gene 1559)
inactive: all other assays above

O=C(OCCCCCOC(=O)c1ccccc1)c1ccccc1
active: [1] 0.969 µM | [2] 2.44 µM | CYP2C8 (gene 1558) 0.726 µM | CYP4A11 (gene 1579) 1.94 µM | [4] 1.38 µM | [5] 2.17 µM
inactive: CYP2E1 (gene 1571) | [3] | [6]

CC1(C)NC(=O)NC1=O
not listed: CYP2C9 (gene 1559)
inactive: all other assays above

CN1CCCC1=O
not listed: CYP2C9 (gene 1559)
inactive: all other assays above

COC(=O)c1ccc(O)cc1
not listed: CYP2C9 (gene 1559)
inactive: all other assays above

Nc1nc(N)c2nc(CNc3ccc(C(=O)N[C@@H](CCC(=O)O)C(=O)O)cc3)cnc2n1
active: CYP2E1 (gene 1571) 0.098 µM | [6] 0.102 µM
not listed: CYP2C9 (gene 1559)
inactive: all other assays above

CCOC(=O)C(C)(C)Oc1ccc(Cl)cc1
active: CYP4A11 (gene 1579) 27.6 µM
not listed: [2] | CYP2C9 (gene 1559) | [3]
inactive: all other assays above

Nc1ccc(S(=O)(=O)c2ccc(N)cc2)cc1
active: [1] 32.4 µM | CYP2E1 (gene 1571) 5.9 µM
not listed: [2] | [5]
inactive: all other assays above
